A short description of test [1]: qHTS assay to identify small molecule antagonists of the thyroid receptor (TR) signaling pathway - cell viability counter screen (AID 743064). Note: nearly all actives have a fitted effect of over 50% in size. Note: potency is the fitted concentration of half-maximal effect. In short, it runs like this:
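Plate GH3.TRE-Luc cells; incubate 4 h at 37 °C; add compound, then T3 to 1 nM final; incubate 23.5 h; add CellTiter-Fluor; incubate 30 min at 37 °C, 5% CO2; read fluorescence.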

A short description of test [2]: qHTS assay to identify small molecule antagonists of the thyroid receptor (TR) signaling pathway (AID 743065). Note: nearly all actives have a fitted effect of over 55% in size. Note: potency is the fitted concentration of half-maximal effect. In short, it runs like this: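 GH3.TRE-Luc rat pituitary cells carrying two TR response elements driving luciferase were plated for 4 h, given compound plus 1 nM T3 (final), and incubated 23.5 h at 37 C. ONE-Glo luminescence measured reporter inhibition; CellTiter-Fluor fluorescence tracked cytotoxicity.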

Test [3] deals with thyroid hormone receptor (rat, GH3 cells). Description: qHTS assay to identify small molecule agonists of the thyroid receptor (TR) signaling pathway (AID 743066; calls by dose curve). Background: Quantitative high-throughput screening tests each substance at several concentrations.
In test [4] the target is Estrogen receptor (Homo sapiens) (UniProt P03372). The test can be described thus: qHTS assay to identify small molecule antagonists of the estrogen receptor alpha (ER-alpha) signaling pathway (AID 743069; active = well fitted curve in the direction sought with a large enough effect in the signal ratio in the repeat runs, not every such curve was filed as active; the % refers to the signal ratio). In short, it runs like this:
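A 17beta-estradiol challenge was applied right after compound transfer to ER-alpha-UAS-bla HEK293 cells previously kept in charcoal-stripped serum. Plates stood 18 hr at 37C and 5% CO2; fluorescence was read following 2 hr FRET substrate loading at room temperature.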

A short description of test [5]: qHTS assay to identify small molecule antagonists of the estrogen receptor alpha (ER-alpha) signaling pathway - cell viability counter screen (AID 743074; calls by dose curve;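 note: HEK293 cells carrying ER-alpha-UAS-bla reporter stimulated with 17beta-estradiol; nearly all actives have a fitted effect of over 45% in size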).
The target of test [6] is Estrogen receptor (Homo sapiens) (UniProt P03372). The test can be described thus: qHTS assay to identify small molecule agonists of the estrogen receptor alpha (ER-alpha) signaling pathway (AID 743075; calls by dose curve;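 note: HEK293 GripTite cells with ER-alpha and UAS-driven beta-lactamase reporter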).
Test [7] has the same target. The test can be described thus: qHTS assay to identify small molecule agonists of the estrogen receptor alpha (ER-alpha) signaling pathway using the BG1 cell line (AID 743079). Note: nearly all actives have a fitted effect of over 20% in size. Note: potency is the fitted concentration of half-maximal effect. As to conditions: BG1Luc4E2 cells, ERE-luciferase agonist, 22 h; activation: at 70.3 µM (top of the series).
Test [8] can be described thus: qHTS assay to identify small molecule antagonists of the estrogen receptor alpha (ER-alpha) signaling pathway using the BG1 cell line (AID 743080; calls by dose curve;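 note: BG1 cells stimulated with 17beta-estradiol alongside compound; nearly all actives have a fitted effect of over 25% in size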). In short, it runs like this: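 After 5 days in phenol-red-free 10% charcoal-stripped FBS medium, BG1-Luc-4E2 cells were seeded, left 24 h at 37 C, co-treated with compounds and 17beta-estradiol for 21.5 h, then assayed for viability and luciferase.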

A short description of test [9]: qHTS assay to identify small molecule antagonists of the estrogen receptor alpha (ER-alpha) signaling pathway using the BG1 cell line - cell viability counter screen (AID 743081).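 Note: compound given together with 17beta-estradiol as the ER stimulus; nearly all actives have a fitted effect of over 45% in size.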
For test [10], the target named is Aromatase (Homo sapiens) (UniProt P11511). The test can be described thus: qHTS assay to identify aromatase inhibitors (AID 743083). Note: nearly all actives have a fitted effect of over 55% in size.

Inconclusive results are not listed. Calls of active or inactive are those of the source. Unless noted, calls come from the whole dose curve; as a rule, active = well fitted curve in the direction sought with a large enough effect in the repeat runs; inconclusive = weak or mixed curves; inactive = no such curve, though single readings can be large; an effect the other way counts as inactive or inconclusive.

Chain of Estrogen receptor (Homo sapiens) (P03372 whole entry, looked up): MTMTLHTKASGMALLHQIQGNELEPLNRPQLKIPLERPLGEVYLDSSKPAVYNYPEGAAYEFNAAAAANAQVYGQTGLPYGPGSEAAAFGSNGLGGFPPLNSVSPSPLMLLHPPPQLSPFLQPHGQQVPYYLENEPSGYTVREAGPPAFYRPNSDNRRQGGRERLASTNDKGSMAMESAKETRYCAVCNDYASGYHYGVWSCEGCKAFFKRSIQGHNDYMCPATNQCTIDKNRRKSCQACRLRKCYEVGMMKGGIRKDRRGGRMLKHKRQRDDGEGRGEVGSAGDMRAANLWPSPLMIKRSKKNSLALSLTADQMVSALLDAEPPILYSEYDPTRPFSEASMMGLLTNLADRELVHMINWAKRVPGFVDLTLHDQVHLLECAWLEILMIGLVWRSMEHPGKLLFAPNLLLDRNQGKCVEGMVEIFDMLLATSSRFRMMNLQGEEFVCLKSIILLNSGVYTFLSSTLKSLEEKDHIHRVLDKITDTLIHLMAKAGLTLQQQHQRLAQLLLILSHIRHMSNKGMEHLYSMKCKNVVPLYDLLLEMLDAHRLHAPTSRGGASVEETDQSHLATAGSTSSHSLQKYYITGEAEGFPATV
Chain of Aromatase (Homo sapiens) (P11511 whole entry, looked up): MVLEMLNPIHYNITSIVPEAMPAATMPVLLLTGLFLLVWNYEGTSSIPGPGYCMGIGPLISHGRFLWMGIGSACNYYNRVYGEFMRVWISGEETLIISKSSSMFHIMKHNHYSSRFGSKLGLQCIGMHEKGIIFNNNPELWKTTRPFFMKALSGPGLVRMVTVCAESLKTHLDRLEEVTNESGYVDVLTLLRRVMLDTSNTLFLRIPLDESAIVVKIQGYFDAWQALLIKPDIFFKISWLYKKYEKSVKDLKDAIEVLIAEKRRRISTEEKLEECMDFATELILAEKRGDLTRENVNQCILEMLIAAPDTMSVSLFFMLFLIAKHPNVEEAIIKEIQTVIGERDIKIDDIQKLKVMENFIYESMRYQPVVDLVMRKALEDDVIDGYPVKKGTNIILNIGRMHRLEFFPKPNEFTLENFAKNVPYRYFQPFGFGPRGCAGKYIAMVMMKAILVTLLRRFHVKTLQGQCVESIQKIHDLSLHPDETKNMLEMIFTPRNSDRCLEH

Take `CC(=O)N[C@@H](C=O)[C@@H](O)[C@H](O)[C@H](O)CO`: the Potency result in test [1], in test [2], in test [3], in test [4], in test [5] and in [6] was “inactive” each time. Further, the Potency entry in test [7], in [8], in test [9] and in test [10] was “inactive” in each case.
Regarding `O=C(CO)[C@@H](O)[C@H](O)[C@@H](O)C(=O)O`, the Potency result in [1], in [2], in test [3], in [4], in test [5] and in test [6] was “inactive” in each case. Also, the Potency result in [7], in test [8], in [9] and in [10] was “inactive” throughout.
For `CCCc1ccc(C(=O)O)cc1`, the Potency entry in [1], in test [2], in [3], in test [4], in [5] and in [6] was “inactive” in each case. Also, the Potency entry in test [7], in test [8], in [9] and in test [10] was “inactive” in each case.
In the case of `CC(=O)O[C@H]1C[C@@]2(C)[C@@H](C[C@@H](O)[C@H]3[C@@]4(C)CC[C@@H](O)[C@@H](C)[C@@H]4CC[C@@]32C)/C1=C(\CCC=C(C)C)C(=O)O`, the Potency entry in test [1], in test [2], in test [3], in [4], in test [5] and in test [6] was “inactive” in each case. The Potency entry in test [7], in [8], in test [9] and in test [10] was “inactive” in each case.
Turning to `O=P(O)(O)OC[C@H](O)CO`, the Potency result in [1], in test [2], in test [3], in [4], in test [5] and in [6] was “inactive” throughout. Also, the Potency result in test [7], in [8], in [9] and in test [10] was “inactive” each time.
Regarding `CC(O)[C@@H]1NC(=O)[C@H](Cc2ccccc2)NC(=O)[C@H](C(C)O)NC(=O)[C@H](CCCCN)NC(=O)[C@H](Cc2c[nH]c3ccccc23)NC(=O)[C@H](Cc2ccccc2)NC(=O)[C@H](Cc2ccccc2)NC(=O)[C@H](CC(N)=O)NC(=O)[C@H](CCCCN)NC(=O)[C@@H](NC(=O)CNC(=O)[C@H](C)N)CSSC[C@@H](C(=O)O)NC(=O)[C@H](CO)NC1=O` (some centres undefined), the Potency result in test [1], in test [2], in [3], in [4], in test [5] and in test [6] was “inactive” in each case. Also, the Potency entry in [7], in test [8], in test [9] and in test [10] was “inactive” throughout.
Consider `C[C@H](N)C(=O)N[C@@H](C)P(=O)(O)O`, for which the Potency result in test [1], in test [2], in test [3], in test [4], in test [5] and in [6] was “inactive” each time. Moreover, the Potency result in test [7], in [8], in test [9] and in test [10] was “inactive” in each case.
With `COc1ccc2c(c1)N(C[C@H](C)CN(C)C)c1ccccc1S2`, the Potency in test [1] was 4.52 µM (active); in [2] it was 10.1 µM (active). Moreover, the Potency entry in [3], in test [4], in test [5], in [6], in [7] and in test [8] was “inactive” each time. For the same compound, the Potency entry in test [9] was “inactive”.
For `NCc1ccccc1CC(=O)N[C@@H]1C(=O)N2C(C(=O)O)=C(CSc3nnnn3CC(=O)O)CS[C@H]12`, the Potency result in [1], in test [2], in test [3], in test [4], in test [5] and in [6] was “inactive” throughout. Besides, the Potency entry in test [7], in test [8], in [9] and in [10] was “inactive” in each case.
For the compound `CCCCCCCCCCCCOCCCN`, the Potency entry in [1], in test [2], in [3], in [4], in [5] and in [6] was “inactive” throughout. For the same compound, the Potency result in test [7], in test [8], in test [9] and in test [10] was “inactive” throughout.
Regarding `COC(=O)CC[C@H](N)C(=O)O`, the Potency entry in test [1], in test [2], in [3], in [4], in [5] and in [6] was “inactive” throughout. The Potency result in test [7], in [8], in test [9] and in [10] was “inactive” each time.
As for `CO[C@@H]1[C@@H](O[C@@H]2O[C@H](C)[C@@H](O[C@H]3C[C@@](C)(O)[C@@H](OC(=O)CC(C)C)[C@H](C)O3)[C@H](N(C)C)[C@H]2O)[C@@H](CC=O)C[C@@H](C)[C@@H](O)/C=C/C=C/C[C@@H](C)OC(=O)C[C@H]1O`, the Potency entry in [1], in test [2], in test [3], in test [4], in [5] and in [6] was “inactive” each time. For the same compound, the Potency entry in [8], in [9] and in test [10] was “inactive” throughout. In addition, in test [7], the Potency was 13.3 µM (active).
On to `O=C(O)c1cc(N=Nc2ccc(O)c(C(=O)O)c2)ccc1O`, for which the Potency result in [1], in test [2], in [3], in [4], in test [5] and in test [6] was “inactive” each time. Moreover, the Potency result in test [7], in test [8], in test [9] and in [10] was “inactive” each time.
`O=C(O)C1=C(CSc2nnnn2CS(=O)(=O)O)CS[C@@H]2[C@H](NC(=O)[C@H](O)c3ccccc3)C(=O)N12`: the Potency result in [1], in [2], in [3], in [4], in test [5] and in test [6] was “inactive” throughout. Also, the Potency result in test [8], in test [9] and in test [10] was “inactive” each time. Also, in [7], the Potency was 37.6 µM (active).
For `CCN(CC)CCOC(=O)c1cccnc1`, the Potency entry in [1], in [2], in test [3], in test [4], in [5] and in [6] was “inactive” each time. For the same compound, the Potency entry in [7], in test [8], in test [9] and in test [10] was “inactive” each time.
On to `COc1cc2c(cc1OC)CC(=O)N(CCCN(C)C[C@H]1Cc3cc(OC)c(OC)cc31)CC2`, for which the Potency entry in [1], in test [2], in test [3], in test [4], in test [5] and in test [6] was “inactive” in each case. The Potency result in test [7], in test [8], in test [9] and in [10] was “inactive” each time.
`CC(C)(CO)[C@@H](O)C(=O)NCCC(=O)NCCSSCCNC(=O)CCNC(=O)[C@H](O)C(C)(C)CO`: the Potency result in test [1], in [2], in test [3], in [4], in [5] and in [6] was “inactive” in each case. The Potency result in test [7], in [8], in [9] and in test [10] was “inactive” in each case.
For the compound `CCCCCCCCCCCCCCCC(=O)O[C@@H]1[C@@H](O)[C@@H](O)[C@@H]([C@H](NC(=O)[C@@H]2C[C@@H](CCC)CN2C)[C@H](C)Cl)O[C@@H]1SC`, the Potency entry in [1], in [2], in test [3], in test [4], in test [5] and in test [6] was “inactive” throughout. For the same compound, the Potency result in test [7], in test [8], in [9] and in test [10] was “inactive” in each case.

For the origin of these results see PubChem BioAssay (Tox21).
